Measurements published in PubChem BioAssay AID488969 (Vanderbilt High Throughput Screening Facility, 2010).
Whole data set: some 110,000 compounds, median “z-score” near -0.1, cut for the highest 2% near 2. What follows is part of a selection rich in the highest values, with near analogues and random picks from the rest. Activity calls are given as the source filed them.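 The calls were made as follows: active = z-score in the third read window above 3 or below -3; inactive = the rest.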

molecular target: Metabotropic glutamate receptor 8 (Rattus norvegicus) (UniProt P70579); test: rat mGluR8 modulators via GIRK flux, primary screen, cell-based, thallium flux, HTS (AID 488969); conditions: HEK293 rat mGluR8, GIRK (G protein-gated inwardly rectifying potassium channel) thallium flux, FluoZin2; at 10 µM; stronger effect = higher value; submaximal glutamate (EC20) added with thallium
Sequence (P70579 whole entry, looked up): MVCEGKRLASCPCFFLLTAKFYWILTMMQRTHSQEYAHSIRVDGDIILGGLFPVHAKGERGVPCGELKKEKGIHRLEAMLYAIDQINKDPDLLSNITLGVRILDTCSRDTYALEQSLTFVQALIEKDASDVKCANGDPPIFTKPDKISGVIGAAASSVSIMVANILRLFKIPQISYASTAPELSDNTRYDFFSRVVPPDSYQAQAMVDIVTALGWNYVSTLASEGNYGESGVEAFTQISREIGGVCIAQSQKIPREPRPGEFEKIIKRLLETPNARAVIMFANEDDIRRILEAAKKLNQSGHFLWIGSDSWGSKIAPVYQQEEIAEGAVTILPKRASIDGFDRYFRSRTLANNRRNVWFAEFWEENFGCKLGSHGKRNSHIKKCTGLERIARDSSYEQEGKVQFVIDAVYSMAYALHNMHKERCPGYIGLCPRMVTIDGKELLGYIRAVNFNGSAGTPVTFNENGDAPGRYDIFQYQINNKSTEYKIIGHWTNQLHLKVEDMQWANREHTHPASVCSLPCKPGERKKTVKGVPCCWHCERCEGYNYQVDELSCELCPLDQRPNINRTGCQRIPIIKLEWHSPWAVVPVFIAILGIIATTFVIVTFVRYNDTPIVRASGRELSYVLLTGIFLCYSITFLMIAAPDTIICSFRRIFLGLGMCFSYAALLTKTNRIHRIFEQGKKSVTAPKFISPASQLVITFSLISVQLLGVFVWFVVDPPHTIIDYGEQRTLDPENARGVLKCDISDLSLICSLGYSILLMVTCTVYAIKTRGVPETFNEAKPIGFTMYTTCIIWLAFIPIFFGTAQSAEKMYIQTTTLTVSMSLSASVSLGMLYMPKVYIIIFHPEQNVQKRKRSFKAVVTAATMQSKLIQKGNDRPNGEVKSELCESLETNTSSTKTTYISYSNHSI

Structure (SMILES) | z-score
O=[N+]([O-])c1ccc(N2CCN(S(=O)(=O)c3ccccc3[N+](=O)[O-])CC2)cc1N1CCc2ccccc2C1 | -0.00158
COC(=O)c1sc(NC(=O)/C=C/c2ccc(C)o2)nc1C | -0.15
COc1ccc(/C=C/C(=O)NC(=S)NN2CCCCC2c2cccnc2)cc1OC (stereo not given) | 0.0576
CC(=O)Cc1nsc(NC(=O)c2cn(-c3ccccc3)nc2-c2ccc(Br)cc2)n1 | 0.229
CCCC(=O)NCc1ccc2c(c1)cc(C)n2C | -0.371
CCOc1ccc(N2C(=O)/C(=C/c3cc(OC)c(OC)c(OC)c3)N(CC(=O)OC)C2=S)cc1 | 14.1 (active)
O=C(c1cc2sccc2n1Cc1ccccc1)N1CCCc2ccccc21 | -0.795
CCNC(=S)NNC(=O)c1cccc(Br)c1 | 0.0953
CCCCOC(=O)c1ccc(NC(=S)NC(=O)c2c(Cl)cnn2C)cc1 | 11.2 (active)
CCC(=O)N1CCc2cc(S(=O)(=O)NCCCOC)ccc21 | -0.216
CC(C)c1nnc(SCC(=O)NCc2ccc3c(c2)OCO3)n1C | -0.49
O=C(NCC(c1cccs1)N1CCOCC1)c1ccccc1NS(=O)(=O)c1ccc(Cl)c([N+](=O)[O-])c1 (stereo not given) | -0.572
Cn1c(=O)[nH]c(=O)c2c1nc(NCCCn1ccnc1)n2Cc1ccc(F)cc1 | 0.613
CCN(CC)C(=S)NC(=O)c1ccc(Cl)cc1Cl | 2.95
O=C(NC(=S)Nc1ccccc1N1CCCCC1)c1ccco1 | 5.87 (active)
CCOC(=O)N1CCN(C(=O)C2CCN(S(=O)(=O)c3ccccc3)CC2)CC1 | -0.151
CCCn1c(=N)n(CC(=O)OCC)c2ccccc21 | -0.118
COc1cccc(N2CCN(CC(=O)C34CC5CC(CC(C5)C3)C4)CC2)c1 | 0.0526
Cc1ccc(C)c(N2CCN(c3ccc(N4C(=O)COCC4=O)cc3[N+](=O)[O-])CC2)c1 | -0.128
O=C(NCc1ccc(-c2nc3ccccc3s2)cc1)c1ccco1 | -0.111
COC(=O)C(NNc1ccccc1)(NC(=O)c1cccc(F)c1)C(F)(F)F (stereo not given) | -0.19
Cc1ccc(N2C(=S)N=C(Nc3ccccc3C)C23CCOC(C)(C)C3)cc1 (stereo not given) | 15 (active)
O=C(CCC(=O)Nc1ccccc1)NNC(=O)COc1ccccc1 | -0.00186
N=c1c2c3c(sc2ncn1Cc1ccccc1)CCCC3 | 0.187

Structure (SMILES) | z-score
Cc1ccc2c(c1)c(N=NC(N)=S)c(O)n2Cc1ccccc1 | 2.88
CC12C(=O)N(c3cccc4cccnc34)C(=O)C1C1C=CC2C1 (stereo not given) | 0.818
Cc1ccc([N+](=O)[O-])cc1NC(=S)NC(=O)CC(C)(C)C | 0.834
CCc1ccc2c(c1)c(N=NC1=NC(=O)CS1)c(O)n2C | 2.09
O=C(Nc1cnc2ccccn2c1=O)c1ccc(Cl)cc1 | -0.161
N=c1n(Cc2ccccc2)c2ccccc2n1CC(O)c1ccccc1 (stereo not given) | 0.899
COc1ccc(NS(=O)(=O)c2c(C)n(C)c(=O)n(C)c2=O)cc1OC | -0.0428
Cn1c(=O)c(NCCc2ccccc2)c2c3c(cccc31)C(=O)c1ccccc1-2 | 1.94
COc1ccc(NC(=O)CCS(=O)(=O)c2ccccc2)c(OC)c1 | 0.256
CCOC(=O)C1=C(C)N(c2ccc(OC)cc2)C(=O)/C1=C\c1cccs1 | -0.132
FC(F)(F)c1nc2ccccc2nc1N/N=C\c1ccccc1 | 0.3
Cc1cccc(N2C(=S)N=C(Nc3c(C)cccc3C)C23CCOC(C)(C)C3)c1 (stereo not given) | -0.179
Cc1cc(C)cc(OCC(=O)N2N=C(C(F)(F)F)CC2(O)C(C)(C)C)c1 (stereo not given) | 4.9 (active)
c1ccc(COc2ccc(OCCCNC3CCCC3)cc2)cc1 | 2.46
CC(=O)Nc1cccc(C(=O)/C=C/c2ccc(/C=C/C(=O)c3cccc(NC(C)=O)c3)cc2)c1 | 0.033
COc1ccccc1/C=C/C=N/N1CCN(Cc2cccc3ccccc23)CC1 | -0.494
O=C(CCCN1C(=O)C2CCCCN2C1=O)N1CCN(c2ccc([N+](=O)[O-])cc2)CC1 (stereo not given) | 0.169
Cc1[nH]c2ccccc2c1CN1CCc2ccccc2C1 | 3.72 (active)
COc1ccc2nc(C)cc(SCC(=O)N/N=C/c3ccccc3)c2c1 | 0.834
COc1ccc(S(=O)(=O)NC(C)C(=O)O)cc1 (stereo not given) | -0.408
O=C(Nc1ccc(N2CCOCC2)cc1N1CCOCC1)c1cccs1 | -0.508
O=C(COc1ccc(C(=S)N2CCOCC2)cc1)N1CCCC1 | -0.301
O=C(NC(=S)Nc1ccc(S(=O)(=O)NC2CCCCC2)cc1)c1cccs1 | 0.16
Cc1cccc(-c2nc(=S)c3c(o2)CCCC3)c1 | 0.856

Structure (SMILES) | z-score
O=c1[nH]c2sc3c(c2c(=O)n1Cc1ccccc1)CCC3 | -0.117
O=C(NCc1cccs1)Nc1cccc(Cl)c1 | 0.43
CC1=CC(=O)C=C(C)C1=NOS(=O)(=O)c1ccccc1 | 0.257
CN1C(=O)c2oc3ccccc3c(=O)c2C1c1ccccn1 (stereo not given) | 8.59 (active)
C#CCOC(=O)C(NC(=O)c1ccccc1)=C1CCCCC1 | -0.603
Cc1ccc(-n2c(N)c(C(=O)N3CCN(C)CC3)sc2=S)cc1 | 0.948
Cc1cncn1CCc1nc2c3ccccc3nc(=S)n2[nH]1 | -0.535
CC(C)CC(NC(=O)c1ccc(Cl)cc1Cl)C(=O)O (stereo not given) | -0.413
CCN1CCN(C(=S)NCc2ccc(C)cc2)CC1 | 0.0391
O=c1c(-c2nnc(SCc3ccc(Cl)cc3)o2)cccn1Cc1ccccc1 | 0.618
O=C(Oc1ccccc1)c1cc2ccccc2o1 | 2.68
O=C(CN1CCN(Cc2ccc3c(c2)OCO3)CC1)Nc1ccc2c(c1)OCCO2 | 0.156
S=C(Nc1ccccc1Oc1ccccc1)Nc1cccc(Cl)c1Cl | 4.09 (active)
CCCCc1nnc(NC(=O)CCSc2ccccc2)s1 | 0.0449
CCc1ccc(/C=C/C(=O)c2ccc(N3CCOCC3)cc2)cc1 | 0.286
COc1ccccc1/C=C/C=N\N1CCN(Cc2ccccc2Cl)CC1 | 5.52 (active)
Nc1ccc(C(=O)Nc2nc3ccccc3s2)cc1 | -0.363
CCC/C=N/NC(=O)c1[nH]c2c([N+](=O)[O-])cccc2c1C | 2.02
CCOC(=O)c1c(NC(=O)CSc2nnc(CNc3ccc(Cl)cc3)o2)sc(C)c1C | -0.783
Cc1occc1-c1nnc(SCc2cc(=O)n3cc(Br)ccc3n2)n1C | 0.0968
COC(=O)NNC(=O)c1cccc(C)c1 | -0.067
O=C(O)/C=C\C(=O)Nc1ccccc1F | 0.0594
CC(=Nc1ccccc1)C1=C(O)CCCC1=O | -0.104
CCN(CC)CCNC(=O)c1c(C)oc2cc(Br)c(OC)cc12 | -0.44

Structure (SMILES) | z-score
CCSc1nnc(NC(=O)c2cc(C)nc3ccccc23)s1 | 0.31
CC1SCC(=O)N(CC(=O)NCc2ccccc2)C1=O (stereo not given) | -0.233
C=CCn1c(Cc2cccs2)nnc1SCC(=O)c1ccc2ccccc2c1 | -0.708
CN1C(=O)/C(=C/c2ccc3c(c2)OCO3)N=C1c1ccccc1 | 0.393
COc1ccc(/C=N/OCC(=O)Nc2nc3ccccc3s2)cc1 | -0.132
O=C(CCS(=O)(=O)Cc1ccccc1)N1CCc2ccccc2C1 | -0.136
CCOC(=O)c1c(-c2ccc(C)o2)csc1NC(=S)NC(=O)c1ccccc1Br | 0.406
Fc1cccc(F)c1CSc1nc2ccccc2[nH]1 | -0.786
Cc1ccc(S(=O)(=O)NCCc2ccncc2)cc1 | -0.472
CCCCn1c(SCC(=O)Nc2ccccc2C(F)(F)F)nc2ccsc2c1=O | 0.00651
COc1cc(/C(C)=N/NC(=S)NC(C)C)cc(OC)c1OC | -0.0595
CC(=O)Nc1cc2c(cc1NC(=O)Cn1nc(-c3ccc4c(c3)OCCO4)ccc1=O)OCCO2 | -0.275
COc1ccc(NC(=O)C2CCCN(S(=O)(=O)c3cccs3)C2)cc1OC (stereo not given) | -0.257
Cc1cc(C)nc(NC(=O)c2ccc(C)c([N+](=O)[O-])c2)n1 | -0.0674
CN(C)CCNc1ncnc2c1cnn2-c1ccc(Cl)cc1 | 3.51 (active)
CCCn1nnc(NC(=O)COc2ccc(Cl)cc2)n1 | -0.244
CC(C)(C)C(=O)/C=c1\[nH]c(=O)/c(=C\c2ccc(F)cc2)s1 | 5.06 (active)
COc1ccc(OC(=O)c2cc3ccccc3o2)cc1 | 0.125
CC1(C)C(=O)OC(c2cccn2-c2ccc([N+](=O)[O-])cc2)C(C)(C)C1=O (stereo not given) | -0.471
COc1ccccc1NC(=O)c1ccc(NC(=O)COC(=O)CC(NC(=O)c2ccccc2Cl)c2ccccc2)cc1 (stereo not given) | -0.112
O=C(CCCn1c(=S)[nH]c2ccccc2c1=O)NC1CCCCC1 | 0.0447
O=C(Nc1ccccc1-c1nc2ccccc2s1)c1ccco1 | -0.0204
CC(=O)Nc1nnc(-c2ccc3c(c2)CCCC3)o1 | 0.0154
Cc1c(N2C(=O)CS/C2=N\N=C\c2ccc(Cl)cc2)c(=O)n(-c2ccccc2)n1C | -0.118

Structure (SMILES) | z-score
Cn1nc(C(F)(F)F)c2cc(NC(=O)OCC(C)(C)C)sc21 | -1.03
COc1ccc(C(=O)CSc2nc3ccccc3n2CC(=O)NC(C)(C)C)cc1 | -0.144
Cc1ccc(-n2nnnc2SCC(=O)Nc2cccc(NC(=O)c3ccco3)c2)cc1C | 1.39
Cc1ccc(NC(=S)N=Nc2c(O)n(C)c3ccc(S(=O)(=O)N4CCOCC4)cc23)cc1 | 3.93 (active)
O=C(c1cccc(F)c1)N1CCN(C(=O)c2cc(-c3ccc(Cl)cc3Cl)on2)CC1 | 3.48 (active)
Cc1ccc(Nc2n[nH]c(C)c2[N+](=O)[O-])cc1C | 2.51
O=C(CN1C(=O)c2cccc3cccc(c23)C1=O)N1CCN(c2ccccn2)CC1 | 8.64 (active)
O=C(Nc1nc(=O)c2ccccc2s1)c1ccccc1 | 14.9 (active)
Cc1ccc(Cc2cnc(NC(=O)c3ccco3)s2)cc1 | -0.555
O=C(CN1C(=O)NC2(CCCC2)C1=O)Nc1ccc(F)cc1 | 0.19
O=[N+]([O-])c1ccccc1-c1cc(-c2ccccc2O)n[nH]1 | -0.676
CC(/C=N\NC(=O)c1cccnc1)c1ccccc1 (stereo not given) | -0.201
COc1ccc(Oc2nc(C(F)(F)F)nc3ccccc23)cc1 | -0.576
CCn1nnnc1SCC(=O)N(C1CCCCC1)C1CCCCC1 | -0.262
CCCCn1c(/N=C/c2ccc3c(c2)OCO3)nc2ccccc21 | -0.738
Clc1ccc2c(c1)C(N1CCNCC1)Cc1ccccc1S2 (stereo not given) | 3.92 (active)
CCCOC(=O)c1ccc(NC(=O)c2ccoc2C)cc1 | 2.24
Cc1ccc(Nc2n[nH]c(C)c2[N+](=O)[O-])cc1 | -0.101
Cc1c(N2C(=O)CS/C2=N\N=C\c2ccccc2O)c(=O)n(-c2ccccc2)n1C | 3.28 (active)
CC1Cc2ccccc2N1C(=O)Cc1cccs1 (stereo not given) | -0.395
COc1ccc(S(=O)(=O)CCc2nnc(NC(=O)c3cccs3)s2)cc1 | -0.075
O=C(NCc1ccc(Cl)cc1)C1C2C=CC3(CN(Cc4cccnc4)C(=O)C13)O2 (stereo not given) | 0.82
O=C(Nc1ccccc1N1CCCCC1)c1ccco1 | -0.657
CC1=C(C(=O)N2CCCCC2)C(c2cccs2)C2=C(CCCC2=O)N1 (stereo not given) | 0.187
